Results taken from the supplement of paper PMC11001985.
A number with no mark means an inactive call.

Compound: C#CCNC(=O)CCSSCCC(=O)NCCc1ccc(C=O)c(C=O)c1
Experiment: lysine labeling ratio R10:1 (500 µM / 50 µM probe), SILAC-ABPP in living cells; higher = lower intrinsic lysine reactivity toward the probe, active = 2 or less
Conditions: HeLa; probe concentrations 500 vs 50 µM
Summary of the method: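 An alkyne-tagged lysine probe with a disulfide linker labelled living HeLa cells in PBS at room temperature at either 50 µM or 500 µM, using SILAC light and heavy cells in forward and reverse label swaps. Lysates were mixed, clicked to biotin-azide, trypsin-digested, enriched on neutravidin, DTT-released, alkylated and measured by LC-MS/MS on a TIMS-TOF Pro. Each lysine's R is the filtered median high-probe/low-probe MS1 peptide ratio, combined as the median over forward and reverse replicates, with 20 as the upper limit.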

UniProt Q15149, sequence (Q15149 whole entry): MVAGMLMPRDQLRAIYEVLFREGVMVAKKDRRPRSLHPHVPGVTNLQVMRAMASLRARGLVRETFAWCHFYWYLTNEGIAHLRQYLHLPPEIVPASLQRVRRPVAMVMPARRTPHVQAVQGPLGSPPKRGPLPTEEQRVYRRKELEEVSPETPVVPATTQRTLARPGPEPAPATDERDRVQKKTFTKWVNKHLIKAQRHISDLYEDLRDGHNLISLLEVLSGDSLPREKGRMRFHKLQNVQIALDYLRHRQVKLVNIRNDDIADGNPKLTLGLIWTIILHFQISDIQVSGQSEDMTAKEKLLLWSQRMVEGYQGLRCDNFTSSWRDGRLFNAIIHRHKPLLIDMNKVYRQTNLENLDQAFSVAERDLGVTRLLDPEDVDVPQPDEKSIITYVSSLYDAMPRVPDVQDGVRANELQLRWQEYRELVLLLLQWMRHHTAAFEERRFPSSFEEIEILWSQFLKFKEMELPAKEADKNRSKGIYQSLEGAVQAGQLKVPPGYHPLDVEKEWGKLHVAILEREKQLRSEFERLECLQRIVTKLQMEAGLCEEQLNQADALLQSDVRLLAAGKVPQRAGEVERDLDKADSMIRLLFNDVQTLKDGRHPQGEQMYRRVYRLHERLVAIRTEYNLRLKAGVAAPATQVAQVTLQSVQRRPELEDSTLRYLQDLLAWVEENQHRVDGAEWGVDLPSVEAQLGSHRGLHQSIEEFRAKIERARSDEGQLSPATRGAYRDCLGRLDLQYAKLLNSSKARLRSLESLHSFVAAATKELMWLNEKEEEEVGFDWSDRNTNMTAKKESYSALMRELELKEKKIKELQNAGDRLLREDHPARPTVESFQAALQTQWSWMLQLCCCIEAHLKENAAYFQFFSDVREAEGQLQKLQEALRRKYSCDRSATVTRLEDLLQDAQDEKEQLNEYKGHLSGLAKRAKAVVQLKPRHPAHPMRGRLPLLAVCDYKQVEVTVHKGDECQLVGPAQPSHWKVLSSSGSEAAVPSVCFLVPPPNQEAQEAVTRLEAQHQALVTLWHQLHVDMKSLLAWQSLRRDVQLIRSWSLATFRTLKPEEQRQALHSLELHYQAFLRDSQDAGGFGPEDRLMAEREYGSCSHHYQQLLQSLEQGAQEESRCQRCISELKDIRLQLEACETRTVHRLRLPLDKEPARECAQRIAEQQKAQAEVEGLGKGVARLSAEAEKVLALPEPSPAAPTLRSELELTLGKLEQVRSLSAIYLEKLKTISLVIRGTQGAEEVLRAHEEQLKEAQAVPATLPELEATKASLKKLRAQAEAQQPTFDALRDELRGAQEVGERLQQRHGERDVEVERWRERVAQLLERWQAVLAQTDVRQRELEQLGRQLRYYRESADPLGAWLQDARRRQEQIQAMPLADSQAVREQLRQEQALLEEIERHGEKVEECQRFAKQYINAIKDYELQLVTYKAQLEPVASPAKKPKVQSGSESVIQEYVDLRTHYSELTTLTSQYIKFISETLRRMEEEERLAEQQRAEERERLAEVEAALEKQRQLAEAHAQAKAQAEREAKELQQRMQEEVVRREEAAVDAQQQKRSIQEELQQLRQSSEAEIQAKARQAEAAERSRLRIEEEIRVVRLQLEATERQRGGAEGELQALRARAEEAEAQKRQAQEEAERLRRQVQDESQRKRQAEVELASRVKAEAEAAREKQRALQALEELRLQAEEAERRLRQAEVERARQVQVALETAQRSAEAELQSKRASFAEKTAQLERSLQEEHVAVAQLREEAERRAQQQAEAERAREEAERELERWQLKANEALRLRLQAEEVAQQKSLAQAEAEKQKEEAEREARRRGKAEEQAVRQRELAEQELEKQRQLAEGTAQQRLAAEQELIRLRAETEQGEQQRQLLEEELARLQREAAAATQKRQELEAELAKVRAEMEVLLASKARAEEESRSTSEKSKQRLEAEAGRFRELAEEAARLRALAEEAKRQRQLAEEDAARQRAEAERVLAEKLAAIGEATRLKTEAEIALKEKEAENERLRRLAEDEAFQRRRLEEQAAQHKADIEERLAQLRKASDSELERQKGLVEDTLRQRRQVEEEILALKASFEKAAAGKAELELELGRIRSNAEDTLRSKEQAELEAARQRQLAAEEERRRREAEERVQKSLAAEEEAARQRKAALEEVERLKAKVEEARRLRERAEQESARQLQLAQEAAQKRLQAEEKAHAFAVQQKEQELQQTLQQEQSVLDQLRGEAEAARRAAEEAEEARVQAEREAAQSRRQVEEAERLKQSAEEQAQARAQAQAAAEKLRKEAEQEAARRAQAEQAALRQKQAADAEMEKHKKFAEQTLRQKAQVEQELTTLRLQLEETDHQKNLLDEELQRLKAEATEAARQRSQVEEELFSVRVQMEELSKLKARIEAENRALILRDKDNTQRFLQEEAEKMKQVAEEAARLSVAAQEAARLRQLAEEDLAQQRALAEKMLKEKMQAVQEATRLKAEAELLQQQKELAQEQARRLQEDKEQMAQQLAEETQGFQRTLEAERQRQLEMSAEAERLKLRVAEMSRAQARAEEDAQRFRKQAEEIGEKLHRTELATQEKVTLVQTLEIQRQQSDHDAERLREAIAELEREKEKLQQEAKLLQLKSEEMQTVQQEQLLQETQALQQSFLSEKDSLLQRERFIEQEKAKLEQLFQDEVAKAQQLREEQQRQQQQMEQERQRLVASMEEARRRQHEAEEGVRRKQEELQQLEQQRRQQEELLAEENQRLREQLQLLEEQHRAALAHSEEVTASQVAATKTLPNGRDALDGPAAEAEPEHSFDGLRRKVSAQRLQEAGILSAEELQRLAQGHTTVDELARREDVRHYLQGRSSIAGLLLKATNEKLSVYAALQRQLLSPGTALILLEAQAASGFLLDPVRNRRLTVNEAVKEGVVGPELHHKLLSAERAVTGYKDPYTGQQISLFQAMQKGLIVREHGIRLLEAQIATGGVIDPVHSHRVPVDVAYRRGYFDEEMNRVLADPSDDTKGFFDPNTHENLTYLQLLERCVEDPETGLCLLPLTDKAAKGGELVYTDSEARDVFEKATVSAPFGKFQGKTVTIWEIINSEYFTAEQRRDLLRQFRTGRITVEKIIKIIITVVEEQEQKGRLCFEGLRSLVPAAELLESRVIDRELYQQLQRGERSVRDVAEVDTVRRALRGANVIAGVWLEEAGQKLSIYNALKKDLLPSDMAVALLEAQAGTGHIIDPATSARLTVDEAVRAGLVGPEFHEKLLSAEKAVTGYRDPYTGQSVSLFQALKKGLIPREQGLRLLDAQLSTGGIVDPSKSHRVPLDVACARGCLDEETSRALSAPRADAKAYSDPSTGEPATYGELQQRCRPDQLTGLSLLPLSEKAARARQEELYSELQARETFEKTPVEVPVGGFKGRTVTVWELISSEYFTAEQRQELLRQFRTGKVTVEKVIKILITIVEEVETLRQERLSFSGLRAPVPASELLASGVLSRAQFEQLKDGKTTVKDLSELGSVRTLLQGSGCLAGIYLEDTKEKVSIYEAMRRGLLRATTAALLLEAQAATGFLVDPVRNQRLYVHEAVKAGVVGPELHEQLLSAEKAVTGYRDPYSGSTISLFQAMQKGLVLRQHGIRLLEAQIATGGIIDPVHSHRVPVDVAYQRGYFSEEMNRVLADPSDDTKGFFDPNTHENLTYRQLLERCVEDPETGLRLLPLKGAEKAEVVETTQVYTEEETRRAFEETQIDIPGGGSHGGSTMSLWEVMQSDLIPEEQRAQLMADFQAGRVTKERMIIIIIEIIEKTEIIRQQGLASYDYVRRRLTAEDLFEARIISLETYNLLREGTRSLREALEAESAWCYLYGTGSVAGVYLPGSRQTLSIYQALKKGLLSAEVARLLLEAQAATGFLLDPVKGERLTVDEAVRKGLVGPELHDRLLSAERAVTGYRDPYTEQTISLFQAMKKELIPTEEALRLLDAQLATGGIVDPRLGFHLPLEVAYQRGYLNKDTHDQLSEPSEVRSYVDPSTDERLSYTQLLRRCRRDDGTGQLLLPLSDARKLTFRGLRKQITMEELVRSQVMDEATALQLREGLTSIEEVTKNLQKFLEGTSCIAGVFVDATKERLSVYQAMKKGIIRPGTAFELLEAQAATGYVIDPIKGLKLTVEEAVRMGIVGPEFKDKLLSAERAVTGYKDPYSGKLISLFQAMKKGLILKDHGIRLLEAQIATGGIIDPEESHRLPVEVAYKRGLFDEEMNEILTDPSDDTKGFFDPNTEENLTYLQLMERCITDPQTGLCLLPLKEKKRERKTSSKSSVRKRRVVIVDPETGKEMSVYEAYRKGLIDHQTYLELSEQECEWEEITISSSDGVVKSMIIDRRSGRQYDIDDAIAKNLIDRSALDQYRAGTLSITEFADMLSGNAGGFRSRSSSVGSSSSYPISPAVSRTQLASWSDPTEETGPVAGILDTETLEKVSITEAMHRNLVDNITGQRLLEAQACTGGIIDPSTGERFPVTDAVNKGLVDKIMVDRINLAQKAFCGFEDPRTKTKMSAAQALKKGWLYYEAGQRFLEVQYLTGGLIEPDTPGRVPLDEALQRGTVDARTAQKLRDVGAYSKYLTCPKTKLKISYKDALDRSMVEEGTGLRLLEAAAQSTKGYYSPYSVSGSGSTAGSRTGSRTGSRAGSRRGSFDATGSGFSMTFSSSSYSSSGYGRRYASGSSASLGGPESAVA
UniProt P50454, sequence (P50454 whole entry): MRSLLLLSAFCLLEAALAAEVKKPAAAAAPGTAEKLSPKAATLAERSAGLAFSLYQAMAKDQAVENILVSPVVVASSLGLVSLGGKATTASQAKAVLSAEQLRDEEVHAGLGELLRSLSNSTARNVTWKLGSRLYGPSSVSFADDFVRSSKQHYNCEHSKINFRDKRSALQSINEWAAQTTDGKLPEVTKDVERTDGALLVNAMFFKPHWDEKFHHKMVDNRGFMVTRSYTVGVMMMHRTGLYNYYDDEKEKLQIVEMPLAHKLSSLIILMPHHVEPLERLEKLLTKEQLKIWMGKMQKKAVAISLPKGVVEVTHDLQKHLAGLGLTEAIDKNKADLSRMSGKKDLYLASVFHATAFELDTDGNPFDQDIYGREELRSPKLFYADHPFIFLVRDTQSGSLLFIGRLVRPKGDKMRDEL

Target | lysine labeling ratio R10:1
WNT5A (lysine site: K171) (UniProt P41221) | 3.57
EZR (lysine site: K400) (UniProt P15311) | 6.03
PRDX6 (lysine site: K56) (UniProt P30041) | 3.23
SERPINH1 (lysine site: K160) (UniProt P50454) | 2.81
PDCD6IP (lysine site: K313) (UniProt Q8WUM4) | 2.29
UniProt Q9UHN6 (lysine site: K767) | 3.26
FLNA (lysine site: K338) (UniProt P21333) | 3.9
SLC4A2 (lysine site: K893) (UniProt P04920) | 3.14
UniProt P62829 (lysine site: K75) | 4.96
Q95604 (lysine site: K145) (UniProt P10321) | 2.39
F11R (lysine site: K63) (UniProt Q9Y624) | 2.75
AHNAK (lysine site: K326) (UniProt Q09666) | 1.7 (active)
SCFD1 (lysine site: K572) (UniProt Q8WVM8) | 2.58
CLTC (lysine site: K1612) (UniProt Q00610) | 4.67
FAM120A (lysine site: K673) (UniProt Q9NZB2) | 1.15 (active)
UniProt P08727 (lysine site: K265) | 3.48
UniProt Q86V81 (lysine site: K134) | 4.23
UniProt P26639 (lysine site: K36) | 3.28
UniProt Q15149 (lysine site: K1896) | 5.17
RPS2 (lysine site: K275) (UniProt P15880) | 1.57 (active)
LNPEP (lysine site: K923) (UniProt Q9UIQ6) | 5.14
SPTAN1 (lysine site: K1856) (UniProt Q13813) | 5.67
RAB8A (lysine site: K197) (UniProt P61006) | 2.44
LNPEP (lysine site: K626) (UniProt Q9UIQ6) | 0.72 (active)
FLNA (lysine site: K578) (UniProt P21333) | 1.25 (active)
EHD2 (lysine site: K491) (UniProt Q9NZN4) | 1.25 (active)

Target | lysine labeling ratio R10:1
UniProt Q16363 (lysine site: K1723) | 2.13
ASPH (lysine site: K110) (UniProt Q12797) | 4.5
SLC25A5 (lysine site: K23) (UniProt P05141) | 3.58
TMEM109 (lysine site: K46) (UniProt Q9BVC6) | 3.23
ACSL3 (lysine site: K422) (UniProt O95573) | 1.49 (active)
UniProt P62913 (lysine site: K159) | 2.96
CSRP1 (lysine site: K112) (UniProt P21291) | 1.46 (active)
TLN1 (lysine site: K2361) (UniProt Q9Y490) | 5.09
TFRC (lysine site: K358) (UniProt P02786) | 1.48 (active)
SMOC1 (lysine site: K299) (UniProt Q9H4F8) | 4.95
UniProt Q9BS26 (lysine site: K130) | 2.57
RPL5 (lysine site: K48) (UniProt P46777) | 1.91 (active)
UniProt P61353 (lysine site: K98) | 1.21 (active)
NECTIN3 (lysine site: K301) (UniProt Q9NQS3) | 1.83 (active)
ROBO1 (lysine site: K516) (UniProt Q9Y6N7) | 4.56
CD47 (lysine site: K130) (UniProt Q08722) | 3.14
SDF4 (lysine site: K121) (UniProt Q9BRK5) | 1.36 (active)
UniProt Q9BTX1 (lysine site: K628) | 5.32
XRCC6 (lysine site: K582) (UniProt P12956) | 1.52 (active)
DDX5 (lysine site: K207) (UniProt P17844) | 4.37
L1CAM (lysine site: K230) (UniProt P32004) | 5.86
VIM (lysine site: K313) (UniProt P08670) | 10.6
CAPZB (lysine site: K237) (UniProt P47756) | 1.4 (active)
UniProt P61978 (lysine site: K219) | 0.79 (active)
UniProt Q96JJ7 (lysine site: K119) | 3.06
VAPA (lysine site: K188) (UniProt Q9P0L0) | 1.99 (active)

Target | lysine labeling ratio R10:1
UniProt P62249 (lysine site: K26) | 1.43 (active)
EEA1 (lysine site: K583) (UniProt Q15075) | 3.77
PSME2 (lysine site: K15) (UniProt Q9UL46) | 6.45
ITGAV (lysine site: K400) (UniProt P06756) | 0.958 (active)
PRDX2 (lysine site: K92) (UniProt P32119) | 6.57
RPL28 (lysine site: K135) (UniProt P46779) | 3.84
EHD2 (lysine site: K220) (UniProt Q9NZN4) | 2.14
RPSA (lysine site: K52) (UniProt P08865) | 1.63 (active)
UniProt Q99623 (lysine site: K262) | 3.03
FZD1 (lysine site: K273) (UniProt Q9UP38) | 4.28
SERPINH1 (lysine site: K217) (UniProt P50454) | 1.17 (active)
LMAN1 (lysine site: K407) (UniProt P49257) | 3.11
HSPD1 (lysine site: K469) (UniProt P10809) | 4.7
UniProt Q15149 (lysine site: K195) | 4.55
UniProt Q8WXI7 (lysine site: K12605) | 3.8
UniProt Q15149 (lysine site: K1520) | 3.8
HSPG2 (lysine site: K4023) (UniProt P98160) | 5.16
MYH10 (lysine site: K1782) (UniProt P35580) | 1.76 (active)
UniProt P61513 (lysine site: K13) | 1.64 (active)
LAMC1 (lysine site: K1093) (UniProt P11047) | 2.13
ITGB5 (lysine site: K170) (UniProt P18084) | 3.44
UniProt P02533 (lysine site: K251) | 5.36
HSPA9 (lysine site: K106) (UniProt P38646) | 6.72
CPM (lysine site: K135) (UniProt P14384) | 0.991 (active)
UniProt Q9BSJ8 (lysine site: K197) | 5.31
PTPRM (lysine site: K231) (UniProt P28827) | 1.53 (active)

Target | lysine labeling ratio R10:1
FLNB (lysine site: K1955) (UniProt O75369) | 1.23 (active)
HNRNPU (lysine site: K343) (UniProt Q00839) | 3.69
UniProt Q15149 (lysine site: K877) | 2.95
UniProt Q15149 (lysine site: K1552) | 2.31
UniProt Q15149 (lysine site: K810) | 2.16
EEF1G (lysine site: K132) (UniProt P26641) | 1.81 (active)
GAS1 (lysine site: K192) (UniProt P54826) | 1.34 (active)
CCT8 (lysine site: K37) (UniProt P50990) | 1.6 (active)
ITGB5 (lysine site: K163) (UniProt P18084) | 2.53
SLC7A11 (lysine site: K222) (UniProt Q9UPY5) | 2.71
HSP90B1 (lysine site: K633) (UniProt P14625) | 3.03
BPTF (lysine site: K604) (UniProt Q12830) | 8.91
ACTN4 (lysine site: K632) (UniProt O43707) | 4.35
PNN (lysine site: K202) (UniProt Q9H307) | 3
UniProt P60866 (lysine site: K34) | 0.547 (active)
DNAJB1 (lysine site: K21) (UniProt P25685) | 1 (active)
ITGB1 (lysine site: K107) (UniProt P05556) | 1.41 (active)
HSPA4 (lysine site: K686) (UniProt P34932) | 8.32
YBX1 (lysine site: K264) (UniProt P67809) | 4.18
FBLN1 (lysine site: K59) (UniProt P23142) | 1.25 (active)
PAFAH1B1 (lysine site: K54) (UniProt P43034) | 3.44
FASN (lysine site: K1927) (UniProt P49327) | 1.05 (active)
CTTN (lysine site: K235) (UniProt Q14247) | 1.56 (active)
PLOD2 (lysine site: K412) (UniProt O00469) | 7.56
